IL-1B inflam inh = qHTS for Inhibitors of Inflammasome Signaling: IL-1-beta AlphaLISA Primary Screen | activity change, % at 57.5 µM | hit rate 4.7% among 360,000 | THP-1 LPS/ATP IL-1B secretion, AlphaLISA, 16 h; active compounds read low; in the data active = activity change below about -50%; inconclusive = mostly about -30% to -49%
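Secreted IL-1B measured by AlphaLISA bead assay after 16 h compound exposure of THP-1 cells; compounds (final up to 57.5 uM) added 1 h before LPS (250 ng/mL) and ATP (1.25 mM) stimulation; lower signal means less secretion.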
KB-V1 MDR tox = qHTS assay for MDR1-selective chemotherapeutics: Primary screen using the drug-selected MDR subline cells KB-V1; Potency, µM (titrated, usually from 46.1 µM), usual class: cytotoxic; AID 1347076, 2019; hit rate 3.4% among 400,000; KB-V1 MDR cells viability, CellTiter-Glo, 72 h; note: nearly all actives have a fitted effect of over 60% in size
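KB-V1, DMEM (no phenol red) + 10% FBS; cpd pin-transferred, titration series; 72 h, 37 degrees C; CellTiter-Glo, luminescence. Data normalized, curve-fit.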
KB-3-1 cytotox = qHTS assay for MDR1-selective chemotherapeutics: Primary screen using the parental adenocarcinoma cell KB-3-1; KB-3-1 viability, CellTiter-Glo ATP luminescence, 72 h; Potency, µM (highest dose often 46.1 µM), most hits filed as cytotoxic; hit rate 1.4% among 400,000; note: nearly all actives have a fitted effect of over 60% in size
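Cells are dispensed, compounds pinned in, plates held at 37 °C for 72 h, then CellTiter-Glo is added and luminescence read after 10 minutes. Cell line: parental KB-3-1 in phenol-red-free DMEM, 10% FBS.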
HT1080 IDH1KD tx = qHTS for induction of synthetic lethality in tumor cells producing 2HG: qHTS for the HT-1080-IDH1KD cell line. Potency, µM (highest dose often 46.1 µM), usual class: cytotoxic. HT-1080 IDH1 knockdown viability, ATP luminescence, 48 h. hit rate 2% among 360,000. AID 686971, 2013
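After a 2 h attachment period, IDH1KD HT-1080 cells took pin-transferred compound for 48 h at 37 °C; ATP-based luminescence after 10 min room-temperature reagent incubation reported viability.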
HT1080-NT tox = qHTS for induction of synthetic lethality in tumor cells producing 2HG: qHTS for the HT-1080-NT fibrosarcoma cell line | AID 686970, 2013 | HT-1080-NT fibrosarcoma viability, CellTiter-Glo ATP luminescence, 48 h | Potency, µM (top dose mostly 46.1 µM), hits mostly cytotoxic | hit rate 1.6% among 360,000;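 note: NT is the 2HG producing partner of a matched IDH1 knockdown line; nearly all actives have a fitted effect of over 55% in size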
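HT-1080-NT; 750 cells/well; 5% FBS RPMI; 48 h compound, 37 degrees C; CellTiter-Glo luminescence; curve fitting and curve-class assignment.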
Each line names hits and unclear results; the compound was inactive in the other large screens. Most compounds without a hit are left out; they make up all but 8.8% or so of the library. Unless noted, calls come from the whole dose curve; as a rule, active = well fitted curve in the direction sought with a large enough effect; inconclusive = small, poorly fitted or top-dose-only effect, or another doubt; inactive = no such curve, though single readings can be large; an effect the other way counts as inactive or inconclusive.

Cc1ccc2[nH]c(=O)c(CN(CCc3ccccc3)C(c3nnnn3Cc3ccco3)C(C)C)cc2c1 (stereo not drawn)	IL-1B inflam inh -91, KB-V1 MDR tox inconclusive, KB-3-1 cytotox inconclusive, HT1080 IDH1KD tx 16µM, HT1080-NT tox inconclusive
CCCCN(c1ccccc1)S(=O)(=O)c1cccc(C(=O)Nc2c(C)n(C)n(-c3ccccc3)c2=O)c1	KB-V1 MDR tox 2.6µM, KB-3-1 cytotox 26µM, HT1080 IDH1KD tx inconclusive
Cc1ccc(S(=O)(=O)NCc2cn3c(C)csc3n2)cc1	none
CC(OC(=O)CN1C(=O)c2ccccc2C1=O)C(=O)NC1CCCCC1C (stereo not drawn)	none
O=C1CC(C(=O)N(c2cccc(F)c2)C(C(=O)NC2CCCC2)c2ccccn2)CS1 (stereo not drawn)	none
Cc1onc(-c2ccccc2)c1C(=O)Nc1cc(C(F)(F)F)ccc1N1CCOCC1	KB-V1 MDR tox 5.17µM, KB-3-1 cytotox 5.8µM, HT1080 IDH1KD tx 2.91µM, HT1080-NT tox inconclusive
Cc1cc([N+](=O)[O-])ccc1NCc1ccco1	KB-V1 MDR tox inconclusive
CCN1CCN(c2cc(N3CCc4ccccc4C3)c(F)cc2[N+](=O)[O-])CC1	IL-1B inflam inh -103.7, KB-V1 MDR tox inconclusive
CCOC(=O)CSc1nc2sc3c(c2c(=O)n1C1CCCCC1)CCN(C)C3	none
COc1ccc(-c2nc3ccccn3c2Nc2ccccc2C)cc1	none (no result: IL-1B inflam inh, KB-V1 MDR tox, KB-3-1 cytotox)
Cc1ccccc1C(=O)Nc1ccccc1C(=O)NCc1ccccc1	KB-V1 MDR tox 20.6µM
Cc1nc(Nc2cnc(/C=C/c3cc(C(=O)Nc4cccc(C(F)(F)F)c4)ccc3C)cn2)cc(N2CCNCC2)n1	IL-1B inflam inh -97, KB-V1 MDR tox inconclusive, KB-3-1 cytotox inconclusive, HT1080 IDH1KD tx inconclusive, HT1080-NT tox inconclusive
CCc1ccc(C(=O)COC(=O)c2ccccc2OC)cc1	none (no result: KB-V1 MDR tox, KB-3-1 cytotox)
COc1ccc(OC)c(-c2csc(NC(=O)Cc3ccccc3F)n2)c1	IL-1B inflam inh -62.4, KB-V1 MDR tox inconclusive
O=C1CCC(C(=O)N2CCCC(C(=O)c3ccc4ccccc4c3)C2)=NN1 (stereo not drawn)	none (no result: KB-V1 MDR tox, KB-3-1 cytotox)
CCNS(=O)(=O)c1ccc(CCC(=O)Nc2cc(Cl)ccc2Oc2ccccc2)cc1	IL-1B inflam inh inconclusive, KB-V1 MDR tox 16.4µM, HT1080 IDH1KD tx inconclusive, HT1080-NT tox inconclusive
CN(C)c1ccc(C(CNC(=O)c2ccccc2F)N2CCc3ccccc32)cc1 (stereo not drawn)	none (no result: IL-1B inflam inh, HT1080 IDH1KD tx, HT1080-NT tox)
CCOC(=O)c1c(C)c(C(=O)Nc2cc(F)ccc2F)c(C)n1C	KB-V1 MDR tox 2.59µM, KB-3-1 cytotox 10.3µM, HT1080 IDH1KD tx inconclusive
CCN1CCN(Cc2ccc(NC(=O)c3ccc(C)c(NC(=O)C(=O)c4c[nH]c5ccccc45)c3)cc2C(F)(F)F)CC1	IL-1B inflam inh -106, KB-V1 MDR tox inconclusive, KB-3-1 cytotox inconclusive, HT1080 IDH1KD tx 15µM, HT1080-NT tox 16µM
Cc1cc(C)c(C#N)c(N2CCOCC2)n1	KB-V1 MDR tox inconclusive
COc1ccc(CNC(=O)c2sc(=O)n(Cc3ccccc3OC)c2C)cc1	KB-V1 MDR tox 9.2µM, KB-3-1 cytotox inconclusive
Cc1cc(=O)oc2c1ccc1oc(/C(=N/O)c3ccccc3)c(C)c12	IL-1B inflam inh -74, KB-V1 MDR tox 21µM, KB-3-1 cytotox inconclusive, HT1080 IDH1KD tx inconclusive, HT1080-NT tox inconclusive
Cc1ccc2c(c1)sc(-c1ccc(N(C)C)cc1)[n+]2C	IL-1B inflam inh inconclusive, KB-3-1 cytotox 1.84µM, HT1080 IDH1KD tx inconclusive
CCCS(=O)(=O)N1CCN(Cc2ccc(OCc3ccccc3)c(OC)c2)CC1	IL-1B inflam inh -73
CCOc1ccc(NS(=O)(=O)c2ccc(NC(=O)N3CCCC3)cc2)cc1	KB-3-1 cytotox inconclusive (no result: IL-1B inflam inh, HT1080 IDH1KD tx, HT1080-NT tox)
CN1CCN(CCCNC(=O)c2cnn(-c3ccc(F)cc3)c2-n2cccc2)CC1	none (no result: IL-1B inflam inh, HT1080 IDH1KD tx, HT1080-NT tox)
COc1cccc(CNC(=O)CCS(=O)(=O)c2ccccc2Cl)c1	none
Cc1ccc(C(=O)Nc2cccc(C(=O)NCc3ccccc3)c2)cc1	KB-V1 MDR tox 4.6µM, KB-3-1 cytotox 8.2µM, HT1080 IDH1KD tx inconclusive, HT1080-NT tox inconclusive
COc1cc(/C=C/CNC[C@H]2O[C@@H](n3cnc4c(N)ncnc43)[C@H](O)[C@@H]2O)ccc1O	none
COc1ccc(Nc2ncnc3c2cnn3-c2ccccc2)cc1OC	none
CCCCC(=O)N(c1ccc2oc(C)c(C(C)=O)c2c1)S(=O)(=O)c1ccc(F)cc1C	none (no result: IL-1B inflam inh, HT1080 IDH1KD tx, HT1080-NT tox)
COc1ccc(CCCNC(=O)C2Cc3c(-c4ccc5c(c4)OCO5)ccnc3O2)cc1 (stereo not drawn)	KB-V1 MDR tox inconclusive, KB-3-1 cytotox inconclusive, HT1080 IDH1KD tx 5.8µM, HT1080-NT tox 9.2µM
CCCCN1C(=O)C(CC(=O)NCCCN(C)C)CC(C(=O)N(C(C)C)C(C)C)=C1C (stereo not drawn)	none

Screens deposited in PubChem by National Center for Advancing Translational Sciences (NCATS).
